Results as given in PubChem BioAssay AID588358 (NMMLSC, 2011).
In all, about 310,000 compounds went through this assay and about 1,500 (0.48%) were called active. The sample holds actives, similar compounds and a random draw of the others, so the mix is not that of the screen.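 How the source made its calls: active means binding more than 3 SD below its plate's average and above zero; inconclusive means below that plate limit but binding exactly zero; inactive means the rest.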

The compounds below were run against Desmoglein-3 (Homo sapiens) (UniProt P32926) (assay: blockers of anti-DSG3 scFv binding – biochemical, bead-based, flow cytometry, scFv-GFP, primary screen (AID 588358;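 further: hits lower antibody fragment binding to DSG3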)). Settings: DSG3-coupled beads, at 10 µM, hits give low values.
Desmoglein-3 (Homo sapiens), sequence (P32926 whole entry, looked up, the tested form may be a part): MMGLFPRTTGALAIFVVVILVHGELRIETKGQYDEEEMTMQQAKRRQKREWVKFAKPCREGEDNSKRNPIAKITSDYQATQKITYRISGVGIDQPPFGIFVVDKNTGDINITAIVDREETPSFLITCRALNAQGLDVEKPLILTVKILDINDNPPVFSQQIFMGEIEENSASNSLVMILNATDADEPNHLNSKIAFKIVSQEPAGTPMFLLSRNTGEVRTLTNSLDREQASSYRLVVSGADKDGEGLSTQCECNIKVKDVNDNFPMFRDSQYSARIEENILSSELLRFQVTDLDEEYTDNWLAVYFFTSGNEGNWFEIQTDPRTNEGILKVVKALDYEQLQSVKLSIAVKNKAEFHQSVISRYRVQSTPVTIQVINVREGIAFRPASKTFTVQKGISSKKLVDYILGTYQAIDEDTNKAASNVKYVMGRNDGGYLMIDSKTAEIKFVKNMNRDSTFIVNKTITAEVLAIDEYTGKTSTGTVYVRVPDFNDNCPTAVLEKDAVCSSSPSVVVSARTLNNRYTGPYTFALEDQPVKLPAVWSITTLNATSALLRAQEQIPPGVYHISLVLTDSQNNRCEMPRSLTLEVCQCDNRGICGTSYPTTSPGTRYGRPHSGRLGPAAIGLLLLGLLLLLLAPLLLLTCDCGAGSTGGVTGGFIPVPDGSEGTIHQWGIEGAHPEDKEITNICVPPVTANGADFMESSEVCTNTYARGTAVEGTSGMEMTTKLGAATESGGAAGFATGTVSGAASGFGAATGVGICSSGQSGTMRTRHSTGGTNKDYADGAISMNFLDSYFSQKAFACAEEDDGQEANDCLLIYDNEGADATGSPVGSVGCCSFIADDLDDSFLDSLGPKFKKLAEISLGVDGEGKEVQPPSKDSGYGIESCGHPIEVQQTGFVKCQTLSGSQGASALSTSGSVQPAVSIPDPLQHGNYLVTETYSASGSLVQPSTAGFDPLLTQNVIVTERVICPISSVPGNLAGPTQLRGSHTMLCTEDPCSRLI

Structure (SMILES) | binding (percent of control)
c1cc2c(cc1CCNC1CCCCCC1)OCO2 | 97.2% (inactive)
CN1CCC[C@@H]1CCO[C@](C)(c1ccccc1)c1ccc(Cl)cc1 | 102% (inactive)
OC(CNC1CCCCC1)c1ccccc1 (stereo not given) | 107% (inactive)
Cc1ncoc1C(=O)NCC1=C(c2cccc3ccccc23)C[C@@H]2CC[C@H]1N2Cc1ccco1 | 108% (inactive)
c1ccc(CCNC2CCCCCC2)cc1 | 68.9% (active)
